Sm TGR inh = blocks Schistosoma mansoni thioredoxin glutathione reductase | purified TGR, DTNB reduction, TNB absorbance 405 nm | Potency, µM (doses to about 114 µM), for inactives: at the top dose activity change, negative = inhibition, most hits filed as inhibitors | 360,000 tested, 3% active | AID 485364; also: nearly all actives have a fitted effect of over 60% in size
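First, TGR (20 nM dispensed) and NADPH were mixed with compound. Second, a 15 min room-temperature incubation followed. Third, further NADPH and then DTNB were added to start the reaction. Finally, TNB absorbance was monitored kinetically.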
AmpC detergent = inhibitors of E. coli AmpC beta-lactamase with detergent; P00811; AmpC hydrolysis of nitrocefin, absorbance 480 nm, 0.01% Triton; Potency, µM (series often up to 114 µM), inactives show top-dose activity change, negative = inhibition, actives largely listed as inhibitors; 370,000 tested, 0.041% active;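 also: 0% = no-compound wells and -100% = no-enzyme wells; nearly all actives have a fitted effect of over 25% in size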
Target sequence (P00811 whole entry, looked up): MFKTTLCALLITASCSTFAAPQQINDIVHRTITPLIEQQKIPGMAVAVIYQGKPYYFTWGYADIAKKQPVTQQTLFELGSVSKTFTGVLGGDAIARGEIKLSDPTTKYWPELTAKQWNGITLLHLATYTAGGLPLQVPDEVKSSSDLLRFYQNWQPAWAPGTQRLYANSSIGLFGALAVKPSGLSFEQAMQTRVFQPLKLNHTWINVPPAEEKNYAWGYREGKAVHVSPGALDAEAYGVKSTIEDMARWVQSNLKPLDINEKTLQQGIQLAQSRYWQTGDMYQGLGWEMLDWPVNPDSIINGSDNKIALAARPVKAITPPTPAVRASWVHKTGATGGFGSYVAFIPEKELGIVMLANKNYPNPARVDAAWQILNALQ
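AmpC (5.3 nM in the dispensed reagent) in 20 mM phosphate pH 7.0 with 0.01% (detergent screen) or 0.0001% Triton X-100 was preincubated with compounds for 15 min at room temperature. Nitrocefin was then added from an 800 uM solution, and hydrolysis was followed at 480 nm.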
AmpC inh no detg = blocks E. coli AmpC beta-lactamase in detergent-free assay; Potency, µM (highest dose often 57.1 µM), for the others: at the top dose activity change, negative = inhibition, actives largely listed as inhibitors; AID 485341; AmpC nitrocefin hydrolysis, absorbance 480 nm, 0.0001% Triton; 330,000 tested, 0.52% active;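 also: plate controls were no compound for no effect and no enzyme for full effect; nearly all actives have a fitted effect of over 20% in size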
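AmpC (5.3 nM in the dispensed reagent) in 20 mM phosphate pH 7.0 with 0.01% (detergent screen) or 0.0001% Triton X-100 was preincubated with compounds for 15 min at room temperature. Nitrocefin was then added from an 800 uM solution, and hydrolysis was followed at 480 nm.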
Active calls of the source: *; ? = inconclusive; . = not tested or not shown; [ ] = another dose, or the depositor's remark. Compounds with a hit are over-represented: about 3.3% of the library has one in this group of screens. Calls follow the shape of the dose curve; as a rule, active = well fitted curve in the direction sought with a large enough effect; inconclusive = small, poorly fitted or top-dose-only effect, or another doubt; inactive = no such curve, though single readings can be large; an effect the other way counts as inactive or inconclusive. Unless noted, % is scaled to controls: 0 for no effect and ±100 for the full control effect; potency is read from the fitted curve at half-maximal effect.

SMILES	Sm TGR inh	AmpC detergent	AmpC inh no detg
O=C(NCC1CCCCC1)C1(CC2CC(c3cccc(Br)c3)=NO2)CCNCC1 (stereo unspecified)	44.7µM*	6.0%	164.4%
O=C1NC(CCc2ccccc2)C(=O)N1Cc1ccccc1Cl (stereo unspecified)	2.4%	2.1%	-14.2%
O=[N+]([O-])c1cc([N+](=O)[O-])c2nonc2c1Nc1ccccc1O	50.1µM*	-1.1%	-22.4%
O=C(NCCCN1CCCC1=O)C1CCCO1 (stereo unspecified)	12.3%	-12.0%	-18.7%
O=C(CSc1nnc(NC(=O)C2CC(=O)N(c3ccccc3)C2)s1)NCC1CCCO1 (stereo unspecified)	-20.4%	2.4%	-21.1%
Cc1ccc(C2CC(c3cccs3)=NN2S(=O)(=O)c2ccc(C)cc2)cc1 (stereo unspecified)	-2.3%	-1.8%	-14.6%
COc1cccc2cc(C(=O)C3=C(O)C(=O)N(CCN4CCOCC4)C3c3ccc(Cl)cc3)oc12 (stereo unspecified)	39.8µM*	-0.1%	-1.9%
O=S(=O)(NC(=S)NC1CCCCC1)c1ccc(Cl)cc1	12.6µM*	9.7%	-21.2%
CC(=O)Nc1ccc(NC(=O)COC(=O)[C@@H]2CCCN2C(=O)c2cccs2)cc1	.	.	-7.3%
CCOC(=O)c1ccc(N2C(=O)CC(N3CCC(Nc4ccc(F)cc4)CC3)C2=O)cc1 (stereo unspecified)	56.2µM*	?	28.1%
O=C(Oc1ccccc1)c1ccc2c(c1)C(=O)N(Cc1ccncc1)C2=O	-2.0%	4.5%	21.5%
Cc1ccc(NC(=O)/C=C/c2ccco2)nc1	-17.0%	-0.8%	-11.4%
CCn1cc(C(=O)NCCc2ccc(Cl)cc2)c(=O)c2cc(S(=O)(=O)N3CCOCC3)ccc21	-1.0%	0.5%	.
Cc1[nH]c2ccccc2c1/C=N/NC(=O)CCC(=O)NCc1ccccc1	5.3%	5.1%	-13.5%
Cc1oc(-c2ccccc2F)nc1CS(=O)CC(=O)NC1CCCC1 (stereo unspecified)	14.1µM*	-10.4%	-0.4%
O=C(NNC1CC(=O)N(c2ccccc2)C1=O)c1cccnc1 (stereo unspecified)	0.8%	-7.4%	-11.3%
CCC(=O)NCc1ccc2[nH]c(C)cc2c1	28.2µM*	-1.2%	-25.2%
CC1=C(c2ccccc2)[N+](=O)C2(CCCC2)N1[O-]	10.8%[11.4 µM]	-8.5%	-18.8%
Cc1ccc(C)n1-c1sccc1C(=O)O	39.8µM*	-8.4%	-24.7%
CCC[n+]1c2ccccc2cc2ccccc21	?	?	-21.5%
O=C(NCc1cccnc1)NC1CC(=O)N(c2ccc3c(c2)OCCO3)C1 (stereo unspecified)	-5.6%	8.6%	-4.5%
COc1ccc(CNC(=O)COC(=O)c2cc(C)nc3ccccc23)cc1	.	.	-0.1%
O=C1CC(N2CCN(Cc3ccccc3)CC2)C(=O)N1c1ccc2c(c1)OCCO2 (stereo unspecified)	56.2µM*	-1.1%	-15.5%
COc1ccc(C2=NN(C(=O)CSc3nc4ncc(Cl)cc4[nH]3)C(c3ccco3)C2)cc1 (stereo unspecified)	28.2µM*	?	-31.0%[11.4 µM]
O=C1CC(Sc2ncccn2)C(=O)N1c1ccccc1C(F)(F)F (stereo unspecified)	39.8µM*	?	-17.1%
SMILES	Sm TGR inh	AmpC detergent	AmpC inh no detg
CCOC(=O)CCCCC(=O)c1[nH]c(=O)[nH]c1Cn1cnc2ccccc21	15.8µM*	-13.6%	-50.3%
Cc1ccc(C)c(NC(=O)CN(C)C(=O)c2ccc3[nH]c4c(c3c2)CC(C)CC4)c1 (stereo unspecified)	-16.0%	-5.3%	61.5%
O=C(COC(=O)CC1CCCC1)Nc1ccc(Cl)cc1	-5.1%	0.0%	-13.0%
CCOC(=O)C1(CC)NC(c2ccco2)C2C(=O)N(c3ccc(C)cc3)C(=O)C21 (stereo unspecified)	44.7µM*	-17.0%	51.9%
C=CCc1ccccc1OCC(O)CNC1CCCC1 (stereo unspecified)	2.0%	0.4%	-5.3%
Cc1nn(C(C)C(=O)NCc2ccco2)c(C)c1[N+](=O)[O-] (stereo unspecified)	-19.4%	1.5%	-16.9%
CCCc1cc(=O)oc2c(C)c3c(cc12)CN(CCc1ccc(Cl)cc1)CO3	-2.0%	-2.5%	.
O=C1CC(N2CCN(Cc3ccc4c(c3)OCO4)CC2)C(=O)N1Cc1ccc(N2CCCC2=O)cc1 (stereo unspecified)	-25.7%	-8.9%	35.2%
CN1/C(=C\C(=O)c2ccco2)C(C)(C)c2ccccc21	44.7µM*	-13.0%	-12.9%
Cc1c(NC(=S)NC(=O)Cc2ccccc2)cccc1C(=O)O	0.0%	6.7%	-8.0%
CCOC(=O)c1c(/N=C/N(C)C)sc(/C=N/Nc2ccccc2)c1-c1ccccc1Cl	-10.4%	-10.9%	-19.5%
CCc1ccc2c(c1)NC(c1ccc(F)cc1)=NC(c1ccncc1)=N2	-2.6%	13.4%	.
O=S(=O)(CCOc1ccccc1)c1nc2ccccc2[nH]1	12.6µM*	14.1%	-29.4%
O=C(c1ccc(Cl)cc1)N1CCN(S(=O)(=O)/C=C/c2ccccc2)CC1	-8.4%	-2.7%	24.5%

Screening data deposited in PubChem BioAssay by National Center for Advancing Translational Sciences (NCATS).
